Experimental data from the supplement of paper PMC10981050.
Several values for one entry are separate records, joined by “and”; a condition that tells them apart may be missing. Equal values may be shown once.

Legend:
Test in all cases: cell viability relative to vehicle control; higher = less cytotoxic
Details in all cases: 10 µM
K562 = test system: K562
Method in brief: (§1)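 CRISPR-edited mutant clones and isogenic wild-type clones from four leukaemia lines were screened against Selleck bioactive, kinase and epigenetic probe libraries, with identity-inconsistent compounds excluded. Each compound was acoustically dispensed at a single 10 µM dose into 384-well plates holding 2000 cells in 50 µL medium per well. After 48 h the supernatant was removed and CellTiter-Glo luminescence was read. Viability was expressed as percent of the on-plate vehicle control and analysed in Genedata Screener.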

MARIMO = test system: MARIMO
Method in brief: as §1

MOLM14 = test system: MOLM14
Method in brief: as §1

OCI-AML2 = test system: OCI-AML2
Method in brief: as §1

Row | Structure (SMILES) | cell viability (K562; SRSF2 genotype: SRSF2 P95H/wt) | cell viability (K562; SRSF2 genotype: SRSF2 wt/wt) | cell viability (MARIMO; SRSF2 genotype: SRSF2 P95H/wt) | cell viability (MARIMO; SRSF2 genotype: SRSF2 wt/wt) | cell viability (MOLM14; SRSF2 genotype: SRSF2 P95H/wt) | cell viability (MOLM14; SRSF2 genotype: SRSF2 wt/wt) | cell viability (OCI-AML2; SRSF2 genotype: P95H/wt) | cell viability (OCI-AML2; SRSF2 genotype: wt/wt)
1 | C=CCNC(N)=S [Allylthiourea] | 98.8% and 95.9% | 107% | 108% | 112% | 101% | 104% | 99.8% | 110%
2 | Cc1nc(Nc2ncc(C(=O)Nc3cc(NC(=O)c4cccc(C(F)(F)F)c4)ccc3C)s2)cc(N2CCN(CCO)CC2)n1 | 11.4% and 16% | 20.1% | 50% | 63% | 12.2% | 13.8% | 55.5% | 57.3%
3 | CC(=O)OCC(=O)[C@H]1CC[C@H]2[C@@H]3CCC4=CC(=O)CC[C@]4(C)[C@H]3CC[C@]12C [Deoxycorticosterone acetate] | 91.4% and 91.9% | 98.4% | 89.8% | 99% | 89% | 96.2% | 86.1% | 76.2%
4 | Cc1ccc(Nc2cc(N[C@@H]3CCCC[C@@H]3N)nnc2C(N)=O)nc1C | 80.8% and 84.1% | 80.7% | 76.2% | 79% | 18.6% | 18% | 15.1% | 25.2%
5 | CC/C(=C(/c1ccc(/C=C/C(=O)O)cc1)c1ccc2[nH]ncc2c1)c1ccc(F)cc1Cl [Brilanestrant (GDC-0810, ARN-810)] | 100% and 106% | 96.2% | 102% | 95.1% | 86.8% | 92.3% | 96.9% | 102%
6 | CCN(CC)c1ccc(C=NNC(=O)c2ccc(O)cc2)cc1 | 46.8% and 47.9% | 51.9% | 53.8% | 52.2% | 56.2% | 49.9% | 70.1% | 69.3%
7 | CC(C)[C@H](CO)Nc1nc(Nc2cccc(Cl)c2)c2ncn(C(C)C)c2n1 [Purvalanol A] | 82.5% and 94.9% | 85.1% | 72% | 83% | 41.2% | 33.9% | 47.6% | 54.3%
8 | Nc1nc2c(ncn2[C@@H]2O[C@H](CO)[C@@H](O)[C@H]2O)c(=O)[nH]1 [Guanosine] | 87.3% and 93.1% | 93.2% | 88.2% | 103% | 92.5% | 99.8% | 103% | 97.5%
9 | Nc1ccc(C(=O)O)c(O)c1 [Sodium 4-Aminosalicylate] | 89.6% and 88.1% | 81.3% | 85.7% | 92.5% | 88.7% | 88.1% | 86.3% | 97.5%
10 | C[C@H](Nc1ncnc2[nH]cnc12)c1cc2ccc(F)cc2nc1-c1ccccn1 | 90.3% and 89.3% | 91.5% | 81.5% | 85% | 69.2% | 67% | 64.5% | 73.4%
